In the library only some 1.4% were active in any assay of this set; here they are far more common.
BJeLR viability – MLPCN primary cell-based screen for lethality selective to Ras in HRASV12 cells. hit rate 0.17% among 300,000. AID 1554, 2009. inhibition, % (test concentration not listed). BJeLR (HRASV12) viability, CellTiter-Glo ATP luminescence, 48 h; in the data active = inhibition above about 50%
SARS 3CLpro inh – SARS-CoV 3CLpro protease inhibitors, primary screen, biochemical, quenched FRET. inhibition, % at 6 µM. recombinant SARS-CoV 3CLpro, quenched FRET peptide cleavage. AID 1706, 2009. Replicase polyprotein 1ab (Severe acute respiratory syndrome coronavirus), P0C6X7. hit rate 0.14% among 290,000; in the data active = inhibition above about 12%
CCHFV vOTU inh – CCHFV vOTU protease inhibitors, primary screen, biochemical, Pep-AMC substrate, fluorescence; hit rate 0.55% among 370,000; Crimean-Congo hemorrhagic fever virus L polyprotein viral ovarian tumor (vOTU) protease …; inhibition, % at 11.5 µM; AID 651958, 2012; in the data active = inhibition above about 30%; also: 0% = vehicle wells with enzyme and 100% = no enzyme wells
MazEF act – activators of E. coli MazEF toxin-antitoxin RNase, primary screen, biochemical, fluorescence, uHTS; Endoribonuclease toxin MazF (Escherichia coli (strain K12)), P0AE70; FAM/BHQ RNA-DNA oligo cleavage fluorescence, 5 h; activation, % at 20 µM; hit rate 0.32% among 350,000; AID 504720, 2011; in the data active = activation above about 50%
Target sequence (P0AE70 whole entry, looked up): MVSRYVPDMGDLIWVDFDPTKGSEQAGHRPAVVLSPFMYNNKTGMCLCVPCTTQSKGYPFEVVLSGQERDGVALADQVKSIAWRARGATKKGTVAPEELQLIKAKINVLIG
VHR inh abs – VHR1 phosphatase inhibitors, primary screen, biochemical, absorbance, uHTS; Dual specificity protein phosphatase 3 (Homo sapiens), P51452; hit rate 0.52% among 290,000; inhibition, % at 13.3 µM; recombinant VHR phosphatase, pNPP absorbance; in the data active = inhibition above about 50%
Target sequence (P51452 whole entry, looked up): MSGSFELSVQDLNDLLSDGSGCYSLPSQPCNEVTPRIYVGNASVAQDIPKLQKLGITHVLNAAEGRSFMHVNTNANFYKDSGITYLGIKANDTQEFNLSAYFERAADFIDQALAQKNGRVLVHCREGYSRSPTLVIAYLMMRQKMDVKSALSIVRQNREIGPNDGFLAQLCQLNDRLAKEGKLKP
Starred values were filed as active, the others as inactive; / = no result shown; + = active, no number.

SMILES	BJeLR viability	SARS 3CLpro inh	CCHFV vOTU inh	MazEF act	VHR inh abs
Cc1ccc(C2=C/C(=C/c3cccs3)C(=O)O2)cc1	0	-2	-12	+	-4
CC(=O)c1sc2nc(-c3cccs3)cc(C(F)(F)F)c2c1N	2	2	-37	242*	3
Cn1c(=O)c(C(=O)NCCc2ccc(Cl)cc2)c(O)c2ccccc21	3	1	-4	0	59*
CC1CCCN(c2ccc(C(=O)Nc3cccnc3)cc2[N+](=O)[O-])C1 (stereo not drawn)	9	5	-7	10	52*
O=C(Cc1cccs1)Nc1cccc(-c2nc3cc4ccccc4cc3[nH]2)c1	16	-1	-34	56*	-1
O=C(Nc1cccc([N+](=O)[O-])c1)NC1CCCCN(Cc2cccc(Cl)c2)C1=O (stereo not drawn)	/	/	2	/	/
Fc1ccc(NC(=S)N/N=C/c2ccc(F)c(F)c2)c(F)c1	-10	0	0	-5	52*
CCCCNS(=O)(=O)c1ccc2nc(SCC(=O)Nc3ccccc3)[nH]c2c1	-8	1	3	-2	-4
O=C1NC(=O)C(=Cc2cc3c(cc2[N+](=O)[O-])OCO3)C(=O)N1	-19	2	-6	25	14
CCCc1ccc(Oc2c(-c3ccc(O)c(C)c3O)n[nH]c2C)cc1	4	6	8	27	10
CCOC(=O)[C@]12CCCC=C1N(CCCOC)C(=O)[C@@H]2CC(=O)NCC12CC3CC(CC(C3)C1)C2	/	/	2	/	/
CCOC(=O)[C@]12CCCCC/C=C\1N(CCc1ccc(Cl)cc1)C(=O)[C@H]2CC(=O)NCCCCc1ccccc1	/	/	14	/	/
NC(=O)c1ccsc1NC(=O)CCS(=O)(=O)c1ccc(Cl)cc1	/	/	-9	0	/
CC(=O)NC(Cc1ccc2c(c1)OCO2)C(=O)N1CCCN(C(C)=O)CC1 (stereo not drawn)	/	/	4	/	/
CCNC(=O)NC(=O)C(C)N1C(=O)NC(c2ccccc2)(c2ccccc2)C1=O (stereo not drawn)	-3	2	12	-2	55*
CC(C)CCN(C)C1CCN(C(=O)Nc2ccc(Cl)cc2)CC1	/	/	-7	/	/
Cc1cccc2cc(C#N)c(SCC(=O)Nc3ccccc3N3CCOCC3)nc12	-7	3	1	-15	-13
CCOC(=O)c1sc(-c2ccccc2)cc1N	9	1	-2	-6	-2
CCCCNS(=O)(=O)c1ccc2nc(SCC(=O)c3ccc(C#N)cc3)[nH]c2c1	-1	2	15	7	57*
Cc1ccc(-n2nnnc2SCC(=O)c2c(N)n(C3CC3)c(=O)[nH]c2=O)cc1C	/	/	3	57*	/
Cn1cc(CC(=O)Nc2ccc(Nc3cccnc3)cc2)c2ccccc21	/	/	27	/	/
COc1ccc2c(COC(=O)CNC(=O)C34CC5CC(CC(C5)C3)C4)cc(=O)oc2c1	-7	5	-49	-4	51*
CC(C)N(Cc1cn(Cc2ccccc2)nn1)S(=O)(=O)c1ccc(F)cc1Br	/	/	19	/	/
Cc1nn(Cc2ccccc2)c(C)c1NC(=O)c1cc(-c2ccco2)on1	2	-2	7	3	53*
Cc1ccc(NC(=O)c2cccc3ccccc23)cc1	4	0	-5	0	35
SMILES	BJeLR viability	SARS 3CLpro inh	CCHFV vOTU inh	MazEF act	VHR inh abs
CCN1C=C(Cc2ccc(F)cc2)C2=C(C1)C(c1ccc(F)cc1)C(C#N)=C(N)O2 (stereo not drawn)	0	2	21	77*	22
Cc1ccc(O)c(C(=O)c2cc(C#N)c3nc4ccccc4n3c2)c1	13	0	-10	90*	15
O=C(Nc1ccn(Cc2c(F)c(F)c(F)c(F)c2F)n1)c1ccc(COc2ccccc2Cl)cc1	-2	-1	-14	3	52*
COCCN(Cc1ccco1)C(=O)C1CCCN(c2ncnc3c2nc2n3CCCCC2)C1 (stereo not drawn)	3	-11	5	10	52*
CCOC(=O)c1c(NC(=O)c2ccco2)n(C2CCCCC2)c2nc3ccccc3nc12	2	3	12	-10	21
Cc1cc(NS(=O)(=O)c2ccc(NC(=O)COc3ccccc3Cl)cc2)no1	6	-2	2	-5	-16
O=c1[nH]c(Nc2ccc(F)cc2)cc2ccccc12	-2	0	105*	13	10
COc1ccc(C2C(C#N)=C(N)N(c3ccccc3)C3=C2C(=O)CCC3)cc1Cn1cc([N+](=O)[O-])cn1 (stereo not drawn)	-4	2	15	-5	24
COc1ccc(CC(=O)NC2CC2)cc1OC	-2	-3	-18	2	53*
CCCc1[nH]nc2c1C(c1ccc(O)c(OC)c1)C(C#N)=C(N)O2 (stereo not drawn)	-9	4	1	53*	14
O=C1C=CC(=O)N1c1ccc(Sc2ccc([N+](=O)[O-])cc2)cc1	64*	6	/	/	0
Cc1nc2sc(C(=O)NC3CC3)c(N)c2c(C)c1Cl	/	/	-5	/	/
COc1ccccc1N1CCN(C2CCCN(Cc3ccccc3OCCO)C2)CC1 (stereo not drawn)	-7	-4	-2	11	59*
Cc1cccc2c(=O)c(C(=O)NCCCN3CCOCC3)c[nH]c12	0	1	1	8	53*
O=C(CSc1nc(-c2ccccc2)nc2ccccc12)Nc1nccs1	-17	0	1	136*	38
COC(=O)/C(=C\c1ccc2c(c1)c1ccccc1n2C)NC(=O)c1ccccc1	5	6	-17	-2	7
COc1cccc(NC(=O)C2CCCN2C(=O)NC2CCC(C)CC2)c1 (stereo not drawn)	/	/	-4	/	/
Cc1ccc(-n2c(SCC(=O)Nc3ccc(OCc4ccccc4)cc3)nnc2-c2ccco2)cc1	/	/	9	/	/
O=C(Nc1ccc(F)cc1)OCc1cn(Cc2cccc(C(F)(F)F)c2)nn1	/	/	10	/	/
CNC(=O)NC(=O)COC(=O)c1n[nH]c2ccccc12	7	-1	-13	6	6
CCn1nc(NS(=O)(=O)c2ccccc2[N+](=O)[O-])c2cc3ccc(C)cc3nc21	4	3	/	9	11
O=C(/C=C/c1ccccc1)CC(=O)c1ccccc1O	8	-2	1	55*	17
Cn1c(=O)[nH]c2c(Br)nccc21	/	/	2	/	/
CCCN1C/C(=C/c2ccc3c(c2)OCO3)C(=O)/C(=C/c2ccc3c(c2)OCO3)C1	53*	0	-9	-6	15
CCCNC(=O)C1CCN(c2ccc(S(=O)(=O)N3CCOCC3)cc2Cl)CC1	-2	4	14	3	57*

Screening data: PubChem BioAssay, several laboratories
